Among all 360,000 compounds or so, about 16,000 (4.4%) were called active. A call without a number means that no potency is given here. Inconclusive results (about 9%) are left out. This is one part of a sample in which actives are shown more often than they occur. Calls come from the whole dose curve; as a rule, active = well fitted inhibition curve with a large enough effect; inconclusive = small, poorly fitted or top-dose-only effect; inactive = no such curve, though single readings can be large or run the other way.
Potency is the fitted concentration of half-maximal effect.

Chain of Bromodomain adjacent to zinc finger domain protein 2B (Homo sapiens) (Q9UIF8 whole entry, looked up, the tested form may be a part): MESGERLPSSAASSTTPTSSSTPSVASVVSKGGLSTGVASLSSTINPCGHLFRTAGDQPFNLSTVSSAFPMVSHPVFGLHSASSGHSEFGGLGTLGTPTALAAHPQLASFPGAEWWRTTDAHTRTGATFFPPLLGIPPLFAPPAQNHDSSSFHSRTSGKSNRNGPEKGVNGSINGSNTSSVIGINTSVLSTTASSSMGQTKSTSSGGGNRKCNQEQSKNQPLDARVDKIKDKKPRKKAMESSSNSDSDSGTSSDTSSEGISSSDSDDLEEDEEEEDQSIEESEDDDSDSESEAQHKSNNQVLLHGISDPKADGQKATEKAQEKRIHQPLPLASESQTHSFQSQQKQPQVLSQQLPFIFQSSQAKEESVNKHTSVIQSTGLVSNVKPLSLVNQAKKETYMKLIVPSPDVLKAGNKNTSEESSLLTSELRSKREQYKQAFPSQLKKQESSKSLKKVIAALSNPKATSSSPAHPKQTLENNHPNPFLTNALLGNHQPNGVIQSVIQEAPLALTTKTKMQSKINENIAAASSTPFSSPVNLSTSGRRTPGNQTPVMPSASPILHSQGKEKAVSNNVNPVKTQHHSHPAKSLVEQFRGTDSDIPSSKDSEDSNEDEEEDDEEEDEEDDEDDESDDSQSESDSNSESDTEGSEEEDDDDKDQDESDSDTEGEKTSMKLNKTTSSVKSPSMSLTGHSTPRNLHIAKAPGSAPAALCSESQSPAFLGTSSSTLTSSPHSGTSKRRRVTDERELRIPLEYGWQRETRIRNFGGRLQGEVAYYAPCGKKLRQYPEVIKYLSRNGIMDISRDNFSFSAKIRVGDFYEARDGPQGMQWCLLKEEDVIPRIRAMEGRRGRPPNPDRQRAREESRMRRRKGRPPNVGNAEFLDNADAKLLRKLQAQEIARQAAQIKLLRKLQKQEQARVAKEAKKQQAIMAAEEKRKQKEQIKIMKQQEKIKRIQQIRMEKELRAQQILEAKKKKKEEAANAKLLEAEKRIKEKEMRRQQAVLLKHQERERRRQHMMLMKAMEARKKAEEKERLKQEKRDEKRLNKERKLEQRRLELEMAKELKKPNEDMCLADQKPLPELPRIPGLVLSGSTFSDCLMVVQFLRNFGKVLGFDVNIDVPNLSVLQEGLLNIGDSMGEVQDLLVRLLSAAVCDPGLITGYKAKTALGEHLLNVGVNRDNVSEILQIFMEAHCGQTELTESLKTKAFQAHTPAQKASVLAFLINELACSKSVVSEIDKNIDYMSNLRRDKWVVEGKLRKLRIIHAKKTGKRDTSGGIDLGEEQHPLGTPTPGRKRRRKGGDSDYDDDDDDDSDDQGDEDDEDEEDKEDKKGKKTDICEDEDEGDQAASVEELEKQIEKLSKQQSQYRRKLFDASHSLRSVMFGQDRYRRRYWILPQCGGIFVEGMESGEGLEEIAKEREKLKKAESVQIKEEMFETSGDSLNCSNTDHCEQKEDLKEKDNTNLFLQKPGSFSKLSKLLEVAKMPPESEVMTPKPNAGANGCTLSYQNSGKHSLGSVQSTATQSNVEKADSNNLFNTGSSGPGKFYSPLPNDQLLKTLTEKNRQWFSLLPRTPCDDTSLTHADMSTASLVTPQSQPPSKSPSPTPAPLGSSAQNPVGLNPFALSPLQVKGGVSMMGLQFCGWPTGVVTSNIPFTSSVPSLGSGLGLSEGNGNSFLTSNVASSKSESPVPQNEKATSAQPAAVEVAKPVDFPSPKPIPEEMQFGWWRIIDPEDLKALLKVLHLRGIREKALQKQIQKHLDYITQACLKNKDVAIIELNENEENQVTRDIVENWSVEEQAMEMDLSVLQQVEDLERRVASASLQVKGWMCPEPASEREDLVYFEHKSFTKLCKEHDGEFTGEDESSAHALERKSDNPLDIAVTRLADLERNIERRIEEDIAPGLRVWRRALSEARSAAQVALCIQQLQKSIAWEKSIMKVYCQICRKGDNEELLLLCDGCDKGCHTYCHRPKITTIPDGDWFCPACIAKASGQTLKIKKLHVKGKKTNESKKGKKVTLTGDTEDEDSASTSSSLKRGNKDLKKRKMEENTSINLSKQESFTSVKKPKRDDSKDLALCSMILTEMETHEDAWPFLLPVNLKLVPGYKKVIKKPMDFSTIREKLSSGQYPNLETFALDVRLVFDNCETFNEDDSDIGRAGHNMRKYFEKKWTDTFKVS

For this assay, the target named is Bromodomain adjacent to zinc finger domain protein 2B (Homo sapiens) (UniProt Q9UIF8). The assay can be described thus: qHTS Assay for Inhibitors of BAZ2B. Note: nearly all actives have a fitted effect of over 60% in size. Particulars: AlphaScreen BAZ2B-H3K14Ac peptide displacement; series mostly up to 114 µM. The essentials:
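In this displacement format the biotinylated H3(5-23) peptide acetylated at Lys14 serves as ligand at 50 nM, with BAZ2B at 50 nM in PBS pH 7.4 containing 0.01% Tween-20. Donor and acceptor beads are 10 ug/mL final.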
(In general: In qHTS, concentration-response curves come from the screen itself.)
For the molecule `COc1ccc(NCCc2ccccn2)cc1`, the Potency is 56.2 µM (active).

Consider `O=C(CC(=O)N/N=C\c1ccc(F)cc1)NCCc1ccccc1`, for which the Potency result is “inactive”.

Turning to `CC(C)(C)OC(=O)N1CCC(c2c(C(=O)NCc3ccccn3)cnn2-c2ccc(F)cc2)CC1`, the Potency result was “inactive”.

On to `CCOC(=O)C1CCN(C(c2ccc(F)cc2)c2sc3nc(-c4ccco4)nn3c2O)CC1` (centres undefined), for which the Potency entry was “inactive”.

For `Cc1cccc(C2=N/C(=C/c3cccs3)C(=O)O2)c1`, the Potency result was “inactive”. With `O=C(NCCN1C(=O)C2C3C=CC(C3)C2C1=O)Nc1ccccn1` (centres undefined) the entry was “inactive”; with `CCC(=O)N1CCc2cc(Br)cc(S(=O)(=O)NCc3ccc(Cl)cc3)c21`, “inactive”; with `COc1cc(OC)cc(C(=O)Nc2cc3nn(-c4ccccc4)nc3cc2Cl)c1`, “inactive”. With `Cc1ccccc1NC(=O)c1ccccc1NS(=O)(=O)c1cccc2cccnc12`, the Potency entry is “inactive”. For `COc1cc(C(=O)N(Cc2ccc(N(C)C)cc2)C2CCS(=O)(=O)C2)cc(OC)c1OC` (centres undefined) the value was “inactive”; for `COc1ccccc1OCCNCC(O)COc1cccc2[nH]c3ccccc3c12` (centres undefined), 39.8 µM (active); for `COc1ccc2c(C)c(CCC(=O)NCc3ccc(OC)c(OC)c3)c(=O)oc2c1`, “inactive”.

For `C/C(=N\N1CCN(Cc2ccc(C)cc2)CC1)c1ccco1`, the Potency result was “inactive”. With `CCc1ccccc1NS(=O)(=O)c1ccc2nc(-c3ccccc3)[nH]c2c1`, the Potency entry is “inactive”. For `COc1ccccc1NC(=O)CSC1=Nc2ccccc2C2=NC(CC(=O)NCc3cccs3)C(=O)N12` (centres undefined) the value was “inactive”.

Consider `Cc1cccc(-n2cnc(C(=O)NNC(=S)Nc3ccccc3)c2)n1`, for which the Potency was 22.4 µM (active). For the molecule `CCOC(=O)c1csc(NC(=O)Nc2cccc(OC)c2)n1`, the Potency entry was “inactive”.

As to `O=C(CSc1nnc(-c2ccncc2)n1-c1ccccc1)Nc1ccc(Cl)c(Cl)c1`, the Potency result was “inactive”. For `COc1ccc(C2C(C#N)=C(N)N(c3ncn[nH]3)C3=C2C(=O)CCC3)cc1` (centres undefined) the value was 79.4 µM (active); for `COc1ccc2c(c1)N(C)/C(=C1/SC(=S)N(NC(C)=O)C1=O)S2`, “inactive”. With `CC(=O)c1ccc(NC(=O)c2nc3nc(C)cc(C(F)F)n3n2)cc1` the entry was “inactive”; with `COc1ccccc1-c1ccnc2[nH]n(-c3ccccc3)c(=O)c12`, “inactive”; with `CCOc1ccc(N(CC)C(=O)c2noc3c2COc2ccc(C)cc2-3)cc1`, “inactive”. As to `CCc1ccc(OCC2c3cc(OC)c(OC)cc3CCN2C(C)=O)cc1` (centres undefined), the Potency result is “inactive”. For `COc1ccc(CCNCc2c(C(=O)O)c(C)n(Cc3cccc(C)c3)c2C)cc1OC` the value was “inactive”. For `CCCN(C(=O)Cn1cc(S(=O)(=O)N2CCN(c3ccccc3F)CC2)c2ccccc2c1=O)c1cccc(C)c1` the value was “inactive”; for `O=C(O)c1ccccc1N=N/C(=N/Nc1cc(S(=O)(=O)O)ccc1O)c1ccccc1`, 11.2 µM (active); for `Cc1ccccc1CNC(=O)CCCn1nc(C)c2sc3ccccc3c2c1=O`, “inactive”. With `Cc1ccccc1CNC(=O)c1cccc(NC(=O)c2nsc3ccccc23)c1` the entry was “inactive”.
